# According to paper PMC4552634, “A New Set of Chemical Starting Points with Plasmodium falciparum Transmission-Blocking Potential for Antimalarial Drug Discovery” (PLoS ONE, 2015):
# The campaign covered roughly 13,000 compounds. About 3,200 (25%) showed an effect of 50% or more. The list shows a part of the results.
# Test system: P. falciparum stage V gametocytes
# Set-up: BacTiter-Glo ATP luminescence viability of purified stage V gametocytes in 384-well plates, per cent inhibition versus DMSO
# Details: 48 h, 5 µM; inhibitor
row,SMILES,% Inhibition
1,CCOc1ccc(C(=O)Nc2nonc2-c2ccc(OC)c(OC)c2)cc1 [TCMDC-125402],33.5%
2,Cc1cc(NC(=O)c2ccsc2)ccc1OC1CCN(Cc2ccc(F)cc2)CC1 [TCMDC-133742],4.453%
3,CCCN(CC)CCOC(=O)c1ccccc1 [TCMDC-131376],17.72%
4,NC(=O)c1cccc(CNC(=O)NC[C@H]2CN(Cc3ccc(Cl)c(Cl)c3)CCO2)c1 [TCMDC-138745],31.93%
5,CC(C)(CNCc1cccc(Oc2ccccc2)c1)c1nc(-c2ccc(Cl)c(O)c2)c(-c2ccnc(N)n2)[nH]1 [TCMDC-141167],23.98%
6,COc1ccc2nccc([C@@H](O)CN3CCC(NC(=O)C(c4cc5ccccc5o4)N4CCN(c5ccc(F)cc5)CC4)CC3)c2c1 (stereo partly drawn) [TCMDC-140996],-29.58%
7,CN(C)CCNCc1nc(-c2ccc3c(Nc4ccc(Cl)cc4F)ccnc3c2)cs1 [TCMDC-138455],16.78%
8,COc1ccc2c(NN=Cc3ccccc3Cl)cc(C)nc2c1 [TCMDC-142079],78.38%
9,N#Cc1cccc(C(O)C2CN(CCC3CCCCC3)CCC2(O)c2ccccc2)c1 (stereo not drawn) [TCMDC-131999],-28.27%
10,N=c1sc2ccccc2n1CC(O)c1ccc(Cl)c(Cl)c1 (stereo not drawn) [TCMDC-124031],27.67%
11,O=C(NCC1CCN(Cc2ccc(F)cc2)C1)c1cc(-c2cccc(C(F)(F)F)c2)cs1 (stereo not drawn) [TCMDC-134481],39.58%
12,O=C(/C=C/c1ccc(Cl)c(Cl)c1)N1CCC(CCN2CCC(c3c[nH]c4ccncc34)CC2)CC1 [TCMDC-140075],91.37%
13,CCCCn1c(SC(C)C)nc2c(c1=O)C1(CCCCC1)Cc1ccccc1-2 [TCMDC-123893],-5.467%
14,Cc1cccc2[nH]c(-c3cccc(-c4ccc(NC(=O)Nc5ccc(F)c(F)c5F)cc4)c3)nc12 [TCMDC-133225],-8.037%
15,Cc1cc(-c2cnc(N)c(-c3ccc(N4CCN(C)CC4)nc3)c2)cc(C)c1O [TCMDC-133346],-63.65%
16,CCNC(C)(C)CN(Cc1ccc(-c2ccc(C(F)(F)F)cc2)cc1)C(=O)Cn1c(SCc2ccc(F)cc2)nc(=O)c2c1CCC2 [TCMDC-140977],131.5%
17,CN1CCN(c2ccc(-c3cc(-c4ccncc4)c(-c4ccc(Cl)c(O)c4)o3)cc2)CC1 [TCMDC-141308],9.946%
18,O=C1c2ccccc2-n2c1nc1ccccc1c2=O [TCMDC-125859],-11.25%
19,Cn1nc(-c2cccc(CN[C@@H]3CCc4ccc(O)cc43)c2)c2cnc(NCCCN3CCCC3)nc21 [TCMDC-135035],59.7%
20,Cc1ccc(Nc2nc(N)c3ccccc3n2)cc1.Cl [TCMDC-123638],30.09%
21,CN(C)CCC1CCN(CCS(=O)(=O)c2cccc(Nc3ccc(-c4cccc(F)c4)cn3)c2)CC1 [TCMDC-134375],43.14%
22,COc1ccc2ccccc2c1CCCCN1CCN(CC(c2ccc(F)cc2)N2CCC2)CC1 (stereo not drawn) [TCMDC-135867],60.92%
23,O=C(Nc1cccc(-c2ccc(-c3nc4cc(F)ccc4[nH]3)s2)c1)c1ccncc1 [TCMDC-136968],-9.65%

row,SMILES,% Inhibition
1,Cc1cc(N[C@@H](Cc2ccccc2)C(=O)NCCc2ccccc2)nc(NCC2CCCCC2)n1 [TCMDC-134934],-20.83%
2,Cn1c(NC(=O)C2CCC(CNC(=O)c3ccc(O)c(-c4cccc([N+](=O)[O-])c4)c3)CC2)nc2ccccc21 (stereo not drawn) [TCMDC-140883],1.197%
3,S=C(Nc1ccccc1Cl)NC1CCC(CN2CCC(c3c[nH]c4ccccc34)CC2)CC1 (stereo not drawn) [TCMDC-140179],20.48%
4,O=C(/C=C/c1ccc(Cl)cc1)NCCCCCN1CCC(C(=O)Nc2cccc(Cl)c2)CC1 [TCMDC-136119],-9.305%
5,C[C@H](Cc1ccc(Oc2ccc(C[C@@H](C)NC[C@H](O)c3cccc(Cl)c3)cc2)cc1)NC[C@H](O)c1cccc(Cl)c1 [TCMDC-131560],108%
6,O=C(/C=C/c1ccc(Cl)c(Cl)c1)NC1CCC(CN2CCC(c3coc4ccccc34)CC2)CC1 (stereo not drawn) [TCMDC-140260],-37.97%
7,CN(C)CCOc1cc(NC(=O)Nc2cccc3c(-c4ccncc4)cccc23)ccc1I [TCMDC-139143],27.84%
8,O=C(Nc1cccc(CN2CCCN(Cc3ncc[nH]3)CC2)c1)c1cc2ccccc2s1 [TCMDC-141877],80.03%
9,Cc1ccc(CN2CCN(CC(O)COc3ccc4c(c3)CCC4)CC2)cc1 (stereo not drawn) [TCMDC-141429],-18.62%
10,O=C(N[C@@H](Cc1ccccc1)C(=O)NCc1cccc2ccccc12)c1ccc(O)c(-c2ccc(Cl)c(Cl)c2)c1 [TCMDC-140877],23.34%
11,CCCCNc1c(CC)c(C)c(C#N)c2nc3ccccc3n12 [TCMDC-125729],72.07%
12,COc1ccc(-c2onc(C(F)(F)F)c2-c2cc3ccccc3o2)c(O)c1 [TCMDC-124534],7.209%
13,Cc1cc(-c2ccc(CNC3Cc4ccccc4C3)cc2)ccc1S(=O)(=O)NCCN1CCCC1 [TCMDC-132243],88.03%
14,COc1ccc(CCN2CCC(NCc3cccc(N(C)C)c3)CC2)cc1 [TCMDC-124991],-14.2%
15,Cc1cc(SC(C)(C)C)cc2c(Cl)c(C(N)=O)cnc12 [TCMDC-135415],114.9%
16,O=c1[nH]c(NCCCCCN2CCC(c3c[nH]c4ccccc34)CC2)ncc1Cc1ccc(Cl)c(Cl)c1 [TCMDC-139189],16.9%
17,CN(C)CCCOc1ccc(CNCc2cccc(Oc3ccc(Cl)cc3)c2)cc1 [TCMDC-140101],61.18%
18,O=c1cc(NCCCNCc2[nH]c3cc(Cl)cc(Cl)c3c2Cn2cccn2)[nH]c2ccccc12 [TCMDC-140152],-2.677%
19,CCCC(C)Nc1nc(C)cc(N[C@@H](CC(C)C)C(=O)NC2CCCC2)n1 (stereo partly drawn) [TCMDC-134895],-73.82%
20,Cc1ccccc1CCNC(=O)c1ccc(N2CCN(c3ccncc3)CC2)nc1 [TCMDC-134588],6.86%
21,O=c1cc(NC[C@@H]2CCC[C@@H]2NCc2ccc(Cl)c(Cl)c2)[nH]c2ccccc12 [TCMDC-139627],-25.41%
22,Fc1ccc2nc(-c3ccc(-c4ccc(CNCc5ccccc5)cc4)cc3)[nH]c2c1 [TCMDC-132706],-8.739%
23,O=C(/C=C/c1ccc(Cl)c(Cl)c1)NCCCCCN1CCC(CCNC(=O)/C=C/c2cc(C(F)(F)F)ccc2F)CC1 [TCMDC-140005],-14.45%

row,SMILES,% Inhibition
1,Fc1ccc2[nH]c3c(NCCCN4CCOCC4)ncnc3c2c1 [TCMDC-124555],-45.7%
2,COc1ccc2nccc([C@@H](O)CN3CCC(NCc4cc5c(F)ccc(F)c5[nH]4)CC3)c2c1 [TCMDC-140739],-16.25%
3,CC(=O)Nc1ccc(Nc2cc(C)nc(Nc3ccc(NC(C)=O)cc3)n2)cc1 [TCMDC-125764],22.75%
4,C#CCCOc1ccc2ccccc2c1CNCCCCCCNCc1c(OCCC#C)ccc2ccccc12 [TCMDC-137832],106.3%
5,COc1cccc(C(=O)NCc2n[nH]c(=S)n2-c2ccc(Cl)c(Cl)c2)c1 [TCMDC-123816],81.2%
6,O=C(Nc1cccc(CN2CCCN(Cc3ccc(O)cc3)CC2)c1)c1cccc(Cl)c1 [TCMDC-141817],-7.519%
7,c1ccc(CCNc2ccnc(Nc3ccc4cn[nH]c4c3)n2)cc1 [TCMDC-136880],16.88%
8,CCCCc1ccc(Cc2cnc3nc(N)nc(N)c3c2C)cc1 [TCMDC-138045],-16.41%
9,N#CC(c1ccc(Br)cc1)c1ccc2c(C(F)(F)F)cc(C(F)(F)F)nc2n1 (stereo not drawn) [TCMDC-123754],9.304%
10,COc1ccc(CCNCCCCCCNCCc2ccc(-c3ccccc3)cc2)cc1OC [TCMDC-131267],96.14%
11,Cc1nc(-c2nc(NCc3ccncc3)ncc2-c2ccsc2)sc1C [TCMDC-125359],15.84%
12,CC(C)CNCc1cccc(-c2cccc(CN(CCCN3CCN(C)CC3)C(=O)CCC3CCCC3)c2)c1 [TCMDC-140554],109.3%
13,CCCCCCCCCN1CC[C@@H](CCCc2ccnc3ccc(O)cc23)[C@@H](CC)C1 [TCMDC-131442],46.81%
14,CC(C)CCNC(=O)C1Cc2c([nH]c3cc(Br)ccc23)C2(CCN(Cc3ccccc3)CC2)N1 (stereo not drawn) [TCMDC-141258],102.3%
15,COc1ccccc1NC(=O)Nc1cccc(-c2cccc(-c3nc4ccc(C(F)(F)F)cc4[nH]3)c2)c1 [TCMDC-133205],10.02%
16,Oc1ccc(Cl)cc1CN1CCC(CCOC(c2ccccc2)c2ccccc2)CC1 [TCMDC-136036],7.087%
17,Cc1ccc2nc(-c3ccccc3)cc(NN=Cc3cccnc3)c2c1 [TCMDC-142053],-1.228%
18,NC1CCN(Cc2ccc(-c3ccc(-c4nc5ccc(F)cc5[nH]4)s3)cc2)C1 (stereo not drawn) [TCMDC-133854],66.76%
19,Cc1sc(N2CCCCC2)nc1C(=O)Nc1ccc(F)cc1C(F)(F)F [TCMDC-134301],-22.08%
20,CCCCOc1ccccc1C(=O)NCc1csc(-c2ccccc2)n1 [TCMDC-124914],34.72%
21,COc1cc2nc(N3CCC(C(N)=O)CC3)nc(NCc3ccccc3)c2cc1OC [TCMDC-132023],16.05%
22,Cc1noc(C)c1-c1cccc(CNCc2ccc(-c3ccc(-c4nc5ccccc5[nH]4)s3)cc2)c1.O=C(O)C(F)(F)F [TCMDC-133049],5.306%
23,COc1cc(C(=O)NC2CCN(Cc3ccccc3)CC2)ccc1-c1nc2c(Cl)cc(C(F)(F)F)cc2[nH]1 [TCMDC-140085],-15.98%
